Measurements published in PubChem BioAssay.
Calls of active or inactive are those of the source.

Columns and labels:
[1] = test system: Plasmodium falciparum Sir2 (PF13_0152, Sir2A); assay: Plasmodium falciparum Sir2A binding compounds – biochemical, small-molecule microarray, 635 nm fluorescence, primary screen (AID 1098); conditions: fluorescence 635 nm, higher = more signal;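 also: score merges spot fluorescence intensity with its signal-to-noise ratio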
[2] = probe aDKK1 binding to arrayed compounds – biochemical, biotinylated probe, 635/667 nm fluorescence, primary screen (AID 1099); conditions: small-molecule microarray, higher = more signal;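 also: score merges 667nm spot fluorescence with signal to noise across triplicate slides; reference of the scale not given here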
[3] = probe aCHRDL2 binding to arrayed compounds – biochemical, biotinylated probe, 635/667 nm fluorescence, primary screen (AID 1100); conditions: small-molecule microarray, higher = more signal
[4] = change in splice reporter luminescence, either direction, cell-based, HEK293, spliceosome inhibition project, primary screen (AID 1101); conditions: HEK293 splicing luciferase reporter, 24 h, higher = more signal, called active from +8 up or from −8 down;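 also: HEK293 cells carrying a splicing-competent luciferase reporter gene; test concentration not given here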
[5] = molecular target: Fibroblast growth factor 10 (Homo sapiens) (UniProt O15520); assay: compounds binding fibroblast growth factor 10 – biochemical, small-molecule microarray, 635 nm fluorescence, primary screen (AID 1102); conditions: FGF10 binding, fluorescence 635 nm, higher = more signal
[6] = test system: glycogen synthase kinase-3 (GSK3A per assay name; protocol says GSK3B); assay: compounds binding glycogen synthase kinase-3 – biochemical, small-molecule microarray, 635 nm fluorescence, GSK3A, primary screen (AID 1103); conditions: fluorescence 635 nm, higher = more signal; also: the record names both GSK3A and GSK3B
[7] = molecular target: Epidermal growth factor receptor (Homo sapiens) (UniProt P00533); assay: compounds binding epidermal growth factor receptor – biochemical, small-molecule microarray, 635 nm fluorescence, primary screen (AID 1104); conditions: EGFR binding, higher = more signal;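 also: score merges 667 nm emission intensity with spot signal to noise over triplicate slides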
[8] = molecular target: Follistatin-related protein 3 (Homo sapiens) (UniProt O95633); assay: compounds binding follistatin-related protein 3 – biochemical, small-molecule microarray, 635 nm fluorescence, primary screen (AID 1105); conditions: FSTL3 binding, higher = more signal;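 also: score merges emission near 667 nm and signal to noise per printed spot across three slides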
[9] = molecular target: Dickkopf-related protein 1 (Homo sapiens) (UniProt O94907); assay: small molecules binding DKK1 protein – biochemical, small-molecule microarray, 635 nm fluorescence scan, primary screen (AID 1106); conditions: higher = more signal;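 also: score merges emission near 667 nm with signal to noise over three replicate slides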
[10] = test system: Inhibin beta A chain (activin A); assay: small molecules binding activin A – biochemical, small-molecule microarray, 635 nm fluorescence scan, primary screen (AID 1107); conditions: INHBA, higher = more signal;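 also: mouse activin A protein probed at 4.33 µg/mL on printed slides; score merges bound-protein fluorescence near 667 nm with spot signal-to-noise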

Epidermal growth factor receptor (Homo sapiens), sequence (P00533 whole entry, looked up): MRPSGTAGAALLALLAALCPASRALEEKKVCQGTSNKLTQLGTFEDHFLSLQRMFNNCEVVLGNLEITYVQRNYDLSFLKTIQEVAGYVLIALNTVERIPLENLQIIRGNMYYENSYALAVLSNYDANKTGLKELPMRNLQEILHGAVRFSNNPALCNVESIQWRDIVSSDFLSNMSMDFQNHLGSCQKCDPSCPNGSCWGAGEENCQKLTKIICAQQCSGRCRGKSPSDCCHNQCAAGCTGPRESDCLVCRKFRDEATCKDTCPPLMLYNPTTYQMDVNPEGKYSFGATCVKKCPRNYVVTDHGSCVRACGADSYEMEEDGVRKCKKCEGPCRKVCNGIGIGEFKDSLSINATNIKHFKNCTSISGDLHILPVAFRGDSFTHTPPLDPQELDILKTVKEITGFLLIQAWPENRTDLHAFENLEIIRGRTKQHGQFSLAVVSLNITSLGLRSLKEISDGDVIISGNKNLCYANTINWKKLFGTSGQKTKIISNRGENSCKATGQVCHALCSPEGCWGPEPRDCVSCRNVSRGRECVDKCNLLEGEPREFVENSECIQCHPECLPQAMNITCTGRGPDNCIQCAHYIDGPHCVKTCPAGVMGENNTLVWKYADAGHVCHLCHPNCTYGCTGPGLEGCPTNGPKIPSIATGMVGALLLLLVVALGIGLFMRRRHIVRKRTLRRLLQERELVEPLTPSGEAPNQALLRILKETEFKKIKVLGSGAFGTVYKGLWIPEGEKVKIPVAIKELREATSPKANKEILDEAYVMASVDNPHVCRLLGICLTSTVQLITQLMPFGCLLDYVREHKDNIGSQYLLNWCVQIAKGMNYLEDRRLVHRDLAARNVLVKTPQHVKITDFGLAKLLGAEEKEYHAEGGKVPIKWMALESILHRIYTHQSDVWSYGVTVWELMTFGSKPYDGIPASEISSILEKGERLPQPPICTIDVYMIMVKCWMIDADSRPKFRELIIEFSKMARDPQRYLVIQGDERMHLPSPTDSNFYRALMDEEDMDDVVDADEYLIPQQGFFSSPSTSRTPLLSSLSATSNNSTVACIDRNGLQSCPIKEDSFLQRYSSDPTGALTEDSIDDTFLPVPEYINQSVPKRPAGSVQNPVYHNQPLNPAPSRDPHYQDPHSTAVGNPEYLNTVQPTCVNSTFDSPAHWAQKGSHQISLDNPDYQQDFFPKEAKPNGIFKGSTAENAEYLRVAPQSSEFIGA
Fibroblast growth factor 10 (Homo sapiens), sequence (O15520 whole entry, looked up): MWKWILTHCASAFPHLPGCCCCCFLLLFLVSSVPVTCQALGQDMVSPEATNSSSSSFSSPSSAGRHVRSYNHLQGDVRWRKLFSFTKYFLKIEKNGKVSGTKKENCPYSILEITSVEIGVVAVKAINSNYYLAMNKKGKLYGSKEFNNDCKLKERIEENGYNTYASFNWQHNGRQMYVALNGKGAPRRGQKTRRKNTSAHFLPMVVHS
Dickkopf-related protein 1 (Homo sapiens), sequence (O94907 whole entry, looked up): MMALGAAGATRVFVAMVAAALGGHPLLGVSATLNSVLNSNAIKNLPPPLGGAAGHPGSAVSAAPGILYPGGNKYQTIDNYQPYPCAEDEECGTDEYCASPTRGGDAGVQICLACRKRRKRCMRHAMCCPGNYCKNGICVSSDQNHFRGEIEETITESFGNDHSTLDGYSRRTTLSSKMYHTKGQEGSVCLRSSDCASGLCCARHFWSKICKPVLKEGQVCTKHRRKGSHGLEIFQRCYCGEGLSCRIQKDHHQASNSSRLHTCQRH
Follistatin-related protein 3 (Homo sapiens), sequence (O95633 whole entry, looked up): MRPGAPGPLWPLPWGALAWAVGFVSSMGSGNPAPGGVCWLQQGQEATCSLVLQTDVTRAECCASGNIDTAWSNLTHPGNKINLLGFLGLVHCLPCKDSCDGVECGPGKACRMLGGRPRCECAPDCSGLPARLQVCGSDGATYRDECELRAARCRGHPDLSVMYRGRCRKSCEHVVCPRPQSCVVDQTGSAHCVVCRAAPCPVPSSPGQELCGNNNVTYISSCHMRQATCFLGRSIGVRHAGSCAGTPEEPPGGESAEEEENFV

| SMILES | composite z-score [1] | composite z-score [2] | composite z-score [3] | z-score [4] | composite z-score [5] | composite z-score [6] | composite z-score [7] | composite z-score [8] | composite z-score [9] | composite z-score [10] |
| --- | --- | --- | --- | --- | --- | --- | --- | --- | --- | --- |
| COC(=O)[C@@]1(Cc2ccc(F)cc2)[C@H]2c3cc(C(=O)N4CCCC4)n(Cc4cc(C)n(C)n4)c3C[C@H]2CN1C(=O)c1ccccc1 | 0.89 | 1.01 | 1.4 | -3.14 (inactive) | 0.533 | 0.775 | -0.144 | -0.261 | -0.449 | 1.28 |
| [N-]=[N+]=Nc1ccccc1C[C@@]1(C(=O)NCCN2CCOCC2)N=C(c2ccc(OCCCO)cc2)O[C@@H]1c1ccccc1 | 1.57 | 0.532 | 0.915 | -0.724 (inactive) | 1.35 | 1.29 | 0.245 | 1.21 | 0.461 | 0.847 |
| CCOC1=C2C(CN(S(=O)(=O)c3ccc(C)cc3)C2c2ccc(C)cc2)C2C(=O)N(c3ccccc3)C(=O)C2C1 (stereo not given) | 0.9 | 0.0373 | 0.267 | -0.113 (inactive) | 1.25 | 0.36 | 0.171 | 0.782 | 0.207 | 0.809 |
| CCCC=C(CCC)[C@@H](NS(=O)(=O)c1cccs1)c1ccc(C(=O)OC)cc1 | 0.565 | 0.922 | 1.18 | 3.75 (inactive) | 0.77 | 1.19 | -0.122 | 0.622 | -0.569 | -0.0034 |
| C=CCN1C(=O)[C@]2(O[C@H](CCO)[C@@H]([Si](C)(C)c3ccc(OC)cc3)[C@@H]2C)c2cc(N3C(=O)c4cccc5cccc3c45)ccc21 | 1.18 | 0.0458 | 0.151 | -2.45 (inactive) | 0.446 | 0.398 | -0.0841 | 0.286 | -0.255 | 0.552 |
| CCOC(=O)C=Cc1cc([N+](=O)[O-])ccc1O | -0.551 | -0.14 | -0.134 | -1.72 (inactive) | -0.395 | -0.398 | -0.899 | -0.971 | -0.693 | -0.855 |
| [N-]=[N+]=Nc1ccccc1C[C@]1(C(N)=O)N=C(c2ccc(OCCCO)cc2)O[C@H]1c1ccccc1 | 1.13 | 0.0609 | 0.875 | 0.297 (inactive) | 0.181 | 0.532 | -1.44 | -0.255 | -0.748 | 0.511 |
| COc1ccc(C(=O)Nc2ccc(CN3C(=O)[C@@]4(O[C@@H](CCO)[C@H]([Si](C)(C)c5ccc(OC)cc5)[C@H]4C)c4ccccc43)cc2)cc1 | 1.32 | 0.381 | 0.47 | -3.19 (inactive) | 0.793 | 1.1 | 0.65 | 1.45 | 1.04 | 1.39 |
| C=CCNC(=O)[C@H]1[C@@H]2C(=O)O[C@@H](c3ccccc3)[C@@H](c3ccccc3)N2[C@@H](c2ccc(O)cc2)[C@]12C(=O)N(C(=O)OCCOC)c1ccc(C#CCNC(N)=O)cc12 | 0.867 | 0.297 | 0.537 | 0.481 (inactive) | 0.855 | 1.11 | 0.157 | 0.999 | 0.936 | 0.969 |
| O=C1C[C@]2(c3ccc([N+](=O)[O-])cc3)C(=O)N(CCN3CCOCC3)c3cc(CO)ccc3[C@H]2N1C1CCCCC1 | 0.781 | 0.42 | 0.828 | -1.05 (inactive) | -0.142 | -0.587 | -0.517 | -0.875 | -0.877 | 0.342 |
| [N-]=[N+]=NCc1ccccc1[C@H]1OC(c2ccc(OCCCO)cc2)=N[C@@]1(Cc1ccccc1)C(=O)NCc1ccccc1 | 0.173 | 0.646 | 0.894 | 1.09 (inactive) | 0.672 | 1.27 | 0.169 | 0.231 | -0.238 | -0.151 |
| COc1ccc(CCN2C(=O)[C@@]3(c4ccc([N+](=O)[O-])cc4)CC(=O)N(C4CCCCC4)[C@@H]3c3ccc(CO)cc32)cc1 | 0.582 | 0.274 | 0.181 | -0.0884 (inactive) | 0.586 | 0.711 | -0.267 | 1.2 | 1.48 | 0.889 |
| O=C1c2ccccc2[C@](Cc2ccccc2I)(C(=O)NC2CC2)[C@H](c2ccc(CO)cc2)N1C1CCCCC1 | 1.19 | -0.809 | -0.589 | -0.578 (inactive) | 0.724 | 1.33 | 0.543 | 1.05 | 0.529 | 0.435 |
| COC(=O)[C@@]1(Cc2ccc(OC)cc2)[C@H]2c3cc(C(=O)N(C)C)n(CCN4CNCC4=O)c3C[C@H]2CN1C(=O)c1ccccc1 | 0.44 | -0.218 | 0.7 | 2.02 (inactive) | -0.33 | -0.638 | 0.259 | -0.153 | -0.812 | 0.712 |
| C=C(COC)/C(=C/C[C@@H](OC(C)=O)c1ccc(CO)o1)c1cnc2ccccc2c1 | 0.974 | 0.201 | -0.189 | -0.683 (inactive) | 1.46 | 1.32 | 1.57 | 1.5 | 1.13 | 1.74 |
| CCCCCCC#C[Si](O[C@H](c1ccccc1)c1cn([C@H](CO)Cc2ccccc2)nn1)(C(C)C)C(C)C | 0.984 | -0.35 | -0.101 | -0.77 (inactive) | 0.629 | 0.166 | -0.525 | -0.25 | -0.15 | -0.33 |
| O=C1[C@H]2C=C(Br)[C@H](C[C@@H]2c2ccccc2)[C@@]12CO2 | -0.0067 | -0.217 | -0.261 | 0.723 (inactive) | 0.774 | 0.381 | 0.513 | 0.733 | 0.765 | 0.648 |

| SMILES | composite z-score [1] | composite z-score [2] | composite z-score [3] | z-score [4] | composite z-score [5] | composite z-score [6] | composite z-score [7] | composite z-score [8] | composite z-score [9] | composite z-score [10] |
| --- | --- | --- | --- | --- | --- | --- | --- | --- | --- | --- |
| C=CC[C@@]1(C(N)=O)N=C(c2ccc(OCCCO)cc2)O[C@@H]1c1ccccc1CN=[N+]=[N-] | 1.02 | 0.917 | 1.19 | -1.63 (inactive) | 0.903 | 0.336 | -0.44 | 0.267 | -0.196 | 1.14 |
| CC(C)C(=C=CC[C@@H](O)c1ccccc1OCCO)CCO | 0.116 | -0.258 | 0.133 | -0.0616 (inactive) | 1.36 | 0.0661 | -0.195 | 0.0893 | 0.326 | 0.434 |
| COCCCN1C(=O)[C@@]2(c3ccc([N+](=O)[O-])cc3)CC(=O)N(C3CCCCC3)[C@@H]2c2ccc(CO)cc21 | 0.555 | -0.24 | -0.319 | -0.237 (inactive) | 0.301 | 0.237 | -0.0732 | 0.593 | 0.3 | 0.717 |
| Cc1ccc(C(C)CC(O)C2C=CC3C(=O)N(C)C(=O)C3N2NC(=O)OC(C)(C)C)o1 (stereo not given) | 1.07 | 0.202 | 0.0719 | 1.92 (inactive) | 0.803 | 1.29 | 0.96 | 1.3 | 0.837 | -0.0924 |
| O=C1O[C@H](c2ccccc2)[C@H](c2ccccc2)N2[C@H]1[C@@H](C(=O)N1CCN(c3ncccn3)CC1)[C@]1(C(=O)Nc3ccc(C#CC4=CCCCC4)cc31)[C@H]2c1ccc(O)cc1 | 0.789 | -0.0869 | 0.566 | -0.725 (inactive) | 0.76 | 0.754 | 0.442 | 0.738 | -0.0441 | -0.0074 |
| O=C1O[C@H](c2ccccc2)[C@H](c2ccccc2)N2[C@H]1[C@@H](C(=O)O)[C@]1(C(=O)Nc3ccc(C#CCCO)cc31)[C@H]2c1ccc(O)cc1 | 0.218 | 1.13 | 1.14 | -0.765 (inactive) | -0.378 | -0.222 | -0.289 | -0.321 | -0.572 | 1.18 |
| COC(=O)C=C(CC(O)c1cccc(Cl)c1)OC (stereo not given) | -0.02 | 1.5 | 0.48 | -1.12 (inactive) | 0.182 | -0.134 | -0.485 | -0.374 | -0.186 | 1.14 |
| Cc1ccc(S[C@]2(C(=O)NCCN3CCOCC3)CC(=O)N(Cc3ccccc3)[C@@H]2c2ccc(CO)cc2I)cc1 | 1.41 | 0.361 | 1.11 | -1.88 (inactive) | -1.61 | -1.12 | -1.72 | -1.24 | -1.51 | 0.476 |
| O=C1O[C@@H](c2ccccc2)[C@@H](c2ccccc2)N2[C@@H](c3ccccc3OCCO)[C@]3(C(=O)Nc4ccc(C#CC5=CCCCC5)cc43)[C@@H](C(=O)Nc3nc4ccccc4s3)[C@H]12 | 1.5 | 0.0826 | -0.0401 | -0.459 (inactive) | 1.32 | 1.29 | 0.463 | 1.23 | 0.619 | 0.137 |
| C=C(CCCC)C(=O)CC[C@@H](OC(=O)c1cccnc1)c1ccc(CO)o1 | 1.15 | 0.0013 | -0.269 | 0.08 (inactive) | 1.21 | 0.958 | 0.641 | 0.916 | 0.576 | 1.3 |
| O=C(C1N=C(c2ccc(OCCCO)cc2)N(c2ccccc2)O1)N1CCOCC1 (stereo not given) | 0.298 | 0.56 | 0.538 | -0.799 (inactive) | 1.46 | 1.3 | 0.0096 | 0.695 | 0.858 | 0.315 |
| CC1CC/C=C\[C@H]2OC34C=CCN(c5ccc(Cl)cc5)C(=O)[C@H]3N(CCO)C(=O)[C@]4(C)C2C(=O)O1 (stereo not given in full) | 0.111 | -0.197 | 0.693 | 0.568 (inactive) | -0.379 | -0.15 | -0.483 | -0.646 | -1.46 | 1.27 |
| COc1ccc(C(=O)O[C@H]2CC[C@]3(C)C4=C(CCC3C2(C)C)[C@]2(C)CC[C@H]([C@H](C)CCCC(C)C)[C@@]2(C)CC4)cc1 (stereo not given in full) | 0.0931 | -0.287 | -0.384 | -0.968 (inactive) | 0.205 | 0.751 | 0.302 | 0.561 | 0.458 | 0.225 |
| CCN(CC)c1ccc(N2CC=CC34O[C@@H]5/C=C\CCC(C)OC(=O)C5[C@H]3C(=O)N(C(CO)C(C)C)[C@@H]4C2=O)cc1 (stereo not given in full) | 0.492 | -0.204 | 0.0959 | -0.208 (inactive) | -0.709 | -0.806 | -0.532 | -1.1 | -0.41 | 1.15 |
| C=CCOC(=O)[C@@H]1[C@H]2C(=O)O[C@H](c3ccccc3)[C@H](c3ccccc3)N2[C@H](c2ccc(OCCOC(=O)[C@@H]3C[C@@H]4C(=O)N5CCC[C@H]5C(=O)N4[C@@H]3c3ccc(O)cc3)cc2)[C@@]12C(=O)Nc1ccc(I)cc12 | 0.544 | -0.627 | -0.257 | -1.98 (inactive) | 0.624 | 1.3 | 0.555 | 0.913 | 0.794 | -0.495 |
| CCOC(=O)C[C@H]1[C@H](OC(=O)c2cc3ccccc3oc2=O)[C@@H](NC(=O)C2CCCCC2)c2cc(OCCCO)ccc2N1C(=O)c1ccccc1 | 0.784 | -0.23 | -0.377 | -1.45 (inactive) | 0.995 | 0.692 | 0.593 | 0.708 | 0.5 | 0.707 |
